SUMO Mot1 rescue: inhibitors of SUMOylation pathway: yeast Mot1-301 growth rescue; S. cerevisiae Mot1-301 growth rescue, ATP luminescence, 38.5C; percent above DMSO median, 100 means doubled; growth rescue, % at 18.8 µM; hit rate 1% among 320,000; AID 2716;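 active = every valid replicate shows activation above 250% relative to neutral control wells; inactive = the rest, any valid replicate at or below 250%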;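 also: OY570 slx delta 5 strain wells were the positive control but not used for scaling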
HDAC3 inhib: human HDAC3 inhibition; inhibition, % at 8.3 µM; recombinant HDAC3, fluorogenic peptide/trypsin coupled, fluorescence; O15379; hit rate 0.15% among 320,000; AID 2718; in the data active = inhibition above about 26%, passing the limit was not always enough
LANA-H2A inh: blocks KSHV LANA binding to histone H2A/H2B; Q9QR71; cell-free LANA-H2A/H2B peptide, fluorescence polarization; inhibition, % (no concentration beside the values); hit rate 0.6% among 320,000; AID 2629; in the data active = inhibition mostly above about 10%, no sharp cut-off; inactive = mostly below about 6.7%
IDE cell activ: activators of human insulin-degrading enzyme in cells | activation, % at 5.96 µM | HEK cells, FAbeta-B cleavage, fluorescence polarization; 0% vehicle, 100% cell-free pure enzyme wells | AID 493087 | hit rate 0.073% among 340,000 | P14735;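 active = activation above the mean of all tested compounds plus 3 SD, set per screening campaign, cut at about 17% in these data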
IDE inh: inhibitors of human insulin-degrading enzyme in cells; inhibition, % at 5.59 µM; P14735; hit rate 0.41% among 320,000; HEK cells, FAbetaB cleavage, fluorescence polarization; AID 434962;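 active = percent inhibition above the average of all tested compounds plus 3 SD, set per screening campaign, cut at about 16% in these data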;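 also: IDE supplied by intact live HEK cells; FP after avidin binding of uncleaved biotin substrate so inhibition keeps polarization high; 0% = DMSO wells and 100% = 60 µM reference IDE inhibitor Ii1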
Numbers without * were called inactive; i = inactive; ? = inconclusive; / = no result given; + = active, no number; ! = not confirmed by another sample. This is a sample that favours compounds with a hit; in the whole collection about 2.1% have one here.

SMILES	SUMO Mot1 rescue	HDAC3 inhib	LANA-H2A inh	IDE cell activ	IDE inh
C#CCOCCOCCOCCNc1nc(N2CCN(C(=O)CCCCCCCCCCNC(=O)Cn3cc(CCCCCN)nn3)CC2)nc(N2CCN(C(=O)CCCCCCCCCCNC(=O)[C@@H]([C@H](C)O)n3cc(C)nn3)CC2)n1	-19	10	-9	25*	-3
O=C(CSCc1ccco1)c1ccc(Cl)s1	-13	90*	1	/	-3
Cn1c(=O)c(NC2CCCCC2)c2c3c(cccc31)C(=O)c1ccccc1-2	/	/	/	-95	/
Cn1nc(C(C)(C)C)c([N+](=O)[O-])c1C(=O)N1CCCCCC1	444*	-2	-1	4	1
CCCCCCCc1n[nH]c(=S)n1Cc1ccccc1	-12	11	-3	-3	2
COc1ccc(NS(=O)(=O)c2ccc(NS(=O)(=O)c3cccs3)cc2)cc1	5	-2	0	4	3
Cc1cccc(-c2nc(C#N)c(NCc3ccco3)o2)c1	378	-56	-1	0	4
Cc1nn(C)cc1CNC(=O)Nc1cccc(Cl)c1	348*	?	1	2	2
Cc1cccc(OCC(=O)NS(=O)(=O)c2ccc(Br)cc2)c1	379	/	0	6	-2
COC(=O)c1ccc(-c2cc(CC3(C(=O)OC)CCN(C(=O)OC(C)(C)C)CC3)on2)cc1	-11	4	2	5	2
CCOC(=O)c1ccc(NC(=O)c2ccccc2[N+](=O)[O-])cc1	-4	-8	2	-1	1
O=P(c1ccccc1)(c1ccccc1)c1ccc(O)cc1	349*	-2	-3	2	-2
O=C(Nc1cccc(NC(=O)c2ccc(Cl)cc2Cl)c1)c1cccnc1	-6	-3	-1	2	-5
CCCCN1C(=O)C(O)=C(C(C)=O)C1c1ccc(OC)cc1OC (stereo not given)	83	-14	4	5	-1
Cc1ccc(S(=O)(=O)N2CCN(CC(=O)Nc3ccc(N4CCOCC4)cc3)CC2)cc1C	-5	-2	5	6	0
CCCc1ncc(CN2CCCCC2C(=O)Nc2ccc(Oc3ccccc3)nc2)cn1 (stereo not given)	8	11	-3	-8	4
c1ccc(-c2sc3ccccc3c2-c2ccc(OCCN3CCCC3)cc2)cc1	298*	-2	-3	0	10
Cc1nc2nc[nH]n2c(=O)c1CCOC(=O)c1ccccc1F	92	1	10*	7	6
COc1ccc(NS(=O)(=O)c2ccc(C)c(C(=O)N3CCCCCCC3)c2)cc1	89	-7	-4	6	1
CNC[C@H](CC1CCCCC1)NC[C@H](Cc1ccccc1)NCCC12CC3CC(CC(C3)C1)C2	-71	-8	-2	35*	1
CCOC(=O)c1ccc(NS(=O)(=O)c2ccc3c(c2)oc(=O)n3C)cc1	-2	3	32*	-5	2
C[C@H](CO)N1C[C@H](C)[C@@H](CN(C)C(=O)Nc2ccc3c(c2)OCO3)Oc2ccc(NC(=O)CCN3CCOCC3)cc2C1=O	7	1	-2	-2	-3
OC1(c2ccc(Cl)c(Cl)c2)C[n+]2ccccc2N1Cc1ccccc1 (stereo not given)	-2	-24	-3	3	-2
Cc1ccccc1CS(=O)(=O)c1nnc([C@H](CC(C)C)NC(=O)OC(C)(C)C)o1	376	38*	-4	-4	0
CC(C)(C)CCN1CCC(CN2CCNC(=O)C2=O)CC1	/	/	/	0	/
CN(C(=O)CCc1nnc(-c2ccc(-c3ccccc3)cc2)o1)C1CCOCC1	-2	1	15*	-10	1
COc1ccccc1C(=O)N(Cc1ccccc1)c1ccc(C)cc1	i	7	-10	-1	3
NC(=O)Cn1c(O)c(N=NC(=O)CNC(=O)/C=C/c2ccccc2)c2ccccc21	-9	-2	23*	2	-3
O=C(CN1CCSC1=O)N1CCN(S(=O)(=O)c2ccc(F)cc2)CC1	/	/	/	3	/
O=C(C(=O)c1ccc(O)cc1)c1ccccc1	356*	-8	4	5	3
